# Source: the supplement of paper PMC8728848
# Only a selection was taken, and the strongest signals are over-represented in it overall.
# Assays:
# Assay in all cases: glycan array binding signal (z-score within array); higher = stronger binding
# Conditions in all cases: glycan notation: IUPAC condensed, linker removed
# [1] = target: Fuc(a1-2)Gal(b1-3)GlcNAc(b1-3)[Gal(b1-4)GlcNAc(b1-6)]Gal(b1-4)Glc
# Procedure, shortened: (§1)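 Glycan array data came from 3228 arrays in the Consortium for Functional Glycomics database, and only arrays with an available protein sequence were kept. Glycan names were put into IUPAC-condensed notation, and columns mapping to the same glycan were averaged. The binding signal is a within-array Z-score, averaged across arrays of one protein sequence run at different concentrations or buffers and across linkers. A negative Z-score can be read as non-binding.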
# Fuc(a1-2)Gal(b1-4)GlcNAc = target: Fuc(a1-2)Gal(b1-4)GlcNAc
# Procedure, shortened: as §1
# [2] = target: Fuc(a1-2)Gal(b1-4)GlcNAc(b1-3)[Fuc(a1-3)[Gal(b1-4)]GlcNAc(b1-6)]Gal(b1-4)Glc
# Procedure, shortened: as §1
# [3] = target: Fuc(a1-2)Gal(b1-4)GlcNAc(b1-6)GalNAc
# Procedure, shortened: as §1
# [4] = target: Fuc(a1-2)Gal6S(b1-3)GlcNAc
# Procedure, shortened: as §1
# [5] = target: Fuc(a1-2)[Gal(a1-3)]Gal(b1-3)GlcNAc(b1-2)Man(a1-3)[Fuc(a1-2)[Gal(a1-3)]Gal(b1-3)GlcNAc(b1-2)Man(a1-6)]Man(b1-4)GlcNAc(b1-4)GlcNAc
# Procedure, shortened: as §1
# [6] = target: Fuc(a1-2)[Gal(a1-3)]Gal(b1-3)GlcNAc(b1-6)GalNAc
# Procedure, shortened: as §1
# [7] = target: Fuc(a1-2)[Gal(a1-4)]Gal(b1-4)GlcNAc
# Procedure, shortened: as §1
# [8] = target: Fuc(a1-2)[GalNAc(a1-3)]Gal(b1-3)GlcNAc(b1-6)GalNAc
# Procedure, shortened: as §1
# [9] = target: Fuc(a1-2)[GalNAc(a1-3)]Gal(b1-4)GlcNAc(b1-2)Man(a1-3)[Fuc(a1-2)[GalNAc(a1-3)]Gal(b1-4)GlcNAc(b1-2)Man(a1-6)]Man(b1-4)GlcNAc(b1-4)[Fuc(a1-6)]GlcNAc
# Procedure, shortened: as §1
# [10] = target: Fuc(a1-2)[GalNAc(a1-3)]Gal(b1-4)GlcNAc(b1-6)GalNAc
# Procedure, shortened: as §1
# [11] = target: Fuc(a1-2)[GalNAc(a1-4)]Gal(b1-4)GlcNAc
# Procedure, shortened: as §1
# [12] = target: Fuc(a1-3)[Gal(b1-4)]GlcNAc(b1-2)Man(a1-3)[Fuc(a1-3)[Gal(b1-4)]GlcNAc(b1-2)Man(a1-6)]Man(b1-4)GlcNAc(b1-4)[Fuc(a1-6)]GlcNAc
# Procedure, shortened: as §1
# [13] = target: Fuc(a1-3)[Gal(b1-4)]GlcNAc(b1-3)Gal(b1-4)[Fuc(a1-3)]GlcNAc(b1-3)Gal(b1-4)[Fuc(a1-3)]GlcNAc
# Procedure, shortened: as §1
# [14] = target: Fuc(a1-3)[Gal3S(b1-4)]GlcNAc6S
# Procedure, shortened: as §1
# [15] = target: Gal(b1-3)[Fuc(a1-4)]GlcNAc(b1-3)Gal(b1-3)[Fuc(a1-4)]GlcNAc
# Procedure, shortened: as §1
# [16] = target: Gal(b1-3)[Fuc(a1-4)]GlcNAc(b1-6)GalNAc
# Procedure, shortened: as §1
# Gal(b1-4)Glc = target: Gal(b1-4)Glc
# Procedure, shortened: as §1
# [17] = target: Gal(b1-4)GlcNAc(b1-2)Man(a1-3)[Man(a1-6)]Man(b1-4)GlcNAc(b1-4)GlcNAc
# Procedure, shortened: as §1
# [18] = target: GalNAc(b1-3)Gal(a1-4)Gal(b1-4)GlcNAc(b1-3)Gal(b1-4)Glc
# Procedure, shortened: as §1
# GalNAc(b1-3)GalNAc = target: GalNAc(b1-3)GalNAc
# Procedure, shortened: as §1
# [19] = target: GlcA3S(b1-3)Gal(b1-4)GlcNAc(b1-2)Man
# Procedure, shortened: as §1
# [20] = target: GlcNAc(b1-3)Gal(b1-4)GlcNAc(b1-3)Gal(b1-4)GlcNAc(b1-3)Gal(b1-4)GlcNAc(b1-2)Man(a1-3)[GlcNAc(b1-3)Gal(b1-4)GlcNAc(b1-3)Gal(b1-4)GlcNAc(b1-3)Gal(b1-4)GlcNAc(b1-2)Man(a1-6)]Man(b1-4)GlcNAc(b1-4)GlcNAc
# Procedure, shortened: as §1
# [21] = target: GlcNAc(b1-3)Gal(b1-4)GlcNAc(b1-3)Gal(b1-4)GlcNAc(b1-3)Gal(b1-4)GlcNAc(b1-3)Gal(b1-4)GlcNAc(b1-2)[GlcNAc(b1-3)Gal(b1-4)GlcNAc(b1-3)Gal(b1-4)GlcNAc(b1-3)Gal(b1-4)GlcNAc(b1-3)Gal(b1-4)GlcNAc(b1-6)]Man(a1-6)[GlcNAc(b1-3)Gal(b1-4)GlcNAc(b1-3)Gal(b1-4)GlcNAc(b1-3)Gal(b1-4)GlcNAc(b1-3)Gal(b1-4)GlcNAc(b1-2)Man(a1-3)]Man(b1-4)GlcNAc(b1-4)[Fuc(a1-6)]GlcNAc
# Procedure, shortened: as §1
# [22] = target: Neu5Ac(a2-3)Gal(b1-3)GlcNAc(b1-2)Man(a1-3)[GlcNAc(b1-4)][Neu5Ac(a2-3)Gal(b1-3)GlcNAc(b1-2)Man(a1-6)]Man(b1-4)GlcNAc(b1-4)GlcNAc
# Procedure, shortened: as §1
# [23] = target: Neu5Ac(a2-3)Gal(b1-3)GlcNAc(b1-2)[Neu5Ac(a2-3)Gal(b1-3)GlcNAc(b1-4)]Man(a1-6)[Neu5Ac(a2-3)Gal(b1-3)GlcNAc(b1-2)Man(a1-3)]Man(b1-4)GlcNAc(b1-4)GlcNAc
# Procedure, shortened: as §1
# [24] = target: Neu5Ac(a2-3)Gal(b1-3)[Fuc(a1-4)]GlcNAc
# Procedure, shortened: as §1
# [25] = target: Neu5Ac(a2-3)Gal(b1-3)]Neu5Ac(a2-3)Gal(b1-4)]GlcNAc
# Procedure, shortened: as §1
# [26] = target: Neu5Ac(a2-3)Gal(b1-4)GlcNAc
# Procedure, shortened: as §1
# [27] = target: Neu5Ac(a2-3)Gal(b1-4)GlcNAc(b1-2)Man(a1-3)[Neu5Ac(a2-3)Gal(b1-4)GlcNAc(b1-2)Man(a1-6)]Man(b1-4)GlcNAc(b1-4)[Fuc(a1-6)]GlcNAc
# Procedure, shortened: as §1
# [28] = target: Neu5Ac(a2-3)Gal(b1-4)GlcNAc(b1-3)Gal(b1-4)GlcNAc(b1-3)Gal(b1-4)GlcNAc
# Procedure, shortened: as §1
# [29] = target: Neu5Ac(a2-3)Gal(b1-4)GlcNAc(b1-3)Gal(b1-4)GlcNAc(b1-3)GalNAc
# Procedure, shortened: as §1
# [30] = target: Neu5Ac(a2-3)Gal(b1-4)GlcNAc6S
# Procedure, shortened: as §1
# [31] = target: Neu5Ac(a2-3)Gal(b1-4)[Fuc(a1-3)]GlcNAc6S
# Procedure, shortened: as §1
# [32] = target: Neu5Ac(a2-3)Gal6S(b1-4)GlcNAc
# Procedure, shortened: as §1
# [33] = target: Neu5Ac(a2-3)Gal6S(b1-4)[Fuc(a1-3)]GlcNAc
# Procedure, shortened: as §1
# Neu5Ac(a2-6)Gal(b1-4)Glc = target: Neu5Ac(a2-6)Gal(b1-4)Glc
# Procedure, shortened: as §1
# [34] = target: Neu5Ac(a2-6)Gal(b1-4)GlcNAc(b1-3)[Neu5Ac(a2-6)Gal(b1-4)GlcNAc(b1-6)]GalNAc
# Procedure, shortened: as §1
# Neu5Ac(a2-8)Neu5Ac = target: Neu5Ac(a2-8)Neu5Ac
# Procedure, shortened: as §1
# [35] = target: Neu5Ac(a2-8)Neu5Ac(a2-3)Gal(b1-3)GalNAc(b1-4)[Neu5Ac(a2-3)]Gal(b1-4)Glc
# Procedure, shortened: as §1
# [36] = target: Neu5Gc(a2-3)Gal(b1-3)[Fuc(a1-4)]GlcNAc
# Procedure, shortened: as §1
# [37] = target: Neu5Gc(a2-3)Gal(b1-4)GlcNAc(b1-3)Gal(b1-4)GlcNAc(b1-2)Man(a1-3)[Neu5Gc(a2-3)Gal(b1-4)GlcNAc(b1-3)Gal(b1-4)GlcNAc(b1-2)Man(a1-6)]Man(b1-4)GlcNAc(b1-4)GlcNAc
# Procedure, shortened: as §1
# Neu5Gc(a2-6)GalNAc = target: Neu5Gc(a2-6)GalNAc
# Procedure, shortened: as §1
# [38] = target: Neu5Gc(a2-8)Neu5Ac(a2-3)Gal(b1-4)GlcNAc
# Procedure, shortened: as §1
binder,measurement,setting,value
diCBM40 CPF071 (Clostridium perfringens) (protein) MAHHHHHHVGTGSNDDDDKSPDPMLSSLGEYKDINLESSNASNITYDLEKYKNLDEGTIVVRFNSKDSKIQSLLGISNSKTKNGYFNFYVTNSRVGFELRNQKNEGNTQNGTENLVHMYKDVALNDGDNTVALKIEKNKGYKLFLNGKMIKEVKDTNTKFLNNIENLDSAFIGKTNRYGQSNEYNFKGNIGFMNIYNEPLGDDYLLSKTGETKALNGSELGSGSGLSSLGEYKDINLESSNASNITYDLEKYKNLDEGTIVVRFNSKDSKIQSLLGISNSKTKNGYFNFYVTNSRVGFELRNQKNEGNTQNGTENLVHMYKDVALNDGDNTVALKIEKNKGYKLFLNGKMIKEVKDTNTKFLNNIENLDSAFIGKTNRYGQSNEYNFKGNIGFMNIYNEPLGDDYLLSKTGETK,glycan array binding signal (z-score),[1],-0.277
same,glycan array binding signal (z-score),Fuc(a1-2)Gal(b1-4)GlcNAc,-0.304
same,glycan array binding signal (z-score),[2],-0.238
same,glycan array binding signal (z-score),[3],-0.304
same,glycan array binding signal (z-score),[4],-0.33
same,glycan array binding signal (z-score),[5],-0.342
same,glycan array binding signal (z-score),[6],-0.307
same,glycan array binding signal (z-score),[7],-0.342
same,glycan array binding signal (z-score),[8],-0.287
same,glycan array binding signal (z-score),[9],-0.324
same,glycan array binding signal (z-score),[10],-0.321
same,glycan array binding signal (z-score),[11],-0.255
same,glycan array binding signal (z-score),[12],-0.084
same,glycan array binding signal (z-score),[13],-0.183
same,glycan array binding signal (z-score),[14],-0.332
same,glycan array binding signal (z-score),[15],-0.31
same,glycan array binding signal (z-score),[16],-0.151
same,glycan array binding signal (z-score),Gal(b1-4)Glc,-0.329
same,glycan array binding signal (z-score),[17],-0.257
same,glycan array binding signal (z-score),[18],-0.306
same,glycan array binding signal (z-score),GalNAc(b1-3)GalNAc,-0.314
same,glycan array binding signal (z-score),[19],-0.33
same,glycan array binding signal (z-score),[20],0.045
same,glycan array binding signal (z-score),[21],-0.23
same,glycan array binding signal (z-score),[22],-0.21
same,glycan array binding signal (z-score),[23],5.89
same,glycan array binding signal (z-score),[24],4.37
same,glycan array binding signal (z-score),[25],8.45
same,glycan array binding signal (z-score),[26],4.46
same,glycan array binding signal (z-score),[27],5.75
same,glycan array binding signal (z-score),[28],5.87
same,glycan array binding signal (z-score),[29],-0.157
same,glycan array binding signal (z-score),[30],7.8
same,glycan array binding signal (z-score),[31],5.95
same,glycan array binding signal (z-score),[32],7.24
same,glycan array binding signal (z-score),[33],4.71
same,glycan array binding signal (z-score),Neu5Ac(a2-6)Gal(b1-4)Glc,0.183
same,glycan array binding signal (z-score),[34],-0.197
same,glycan array binding signal (z-score),Neu5Ac(a2-8)Neu5Ac,-0.046
same,glycan array binding signal (z-score),[35],-0.2
same,glycan array binding signal (z-score),[36],0.647
same,glycan array binding signal (z-score),[37],6.28
same,glycan array binding signal (z-score),Neu5Gc(a2-6)GalNAc,-0.044
same,glycan array binding signal (z-score),[38],-0.252
